Inconclusive results are not listed. The source made the active and inactive calls. Calls come from the whole dose curve; as a rule, active = well fitted inhibition curve with a large enough effect; inconclusive = small, poorly fitted or top-dose-only effect; inactive = flat fitted curve, though single readings scatter.
Tests used:
Assay in all cases: qHTS profiling for inhibitors of Plasmodium falciparum proliferation (AID 504749); note: nearly all actives have a fitted effect of over 60% in size
Details in all cases: P. falciparum in erythrocytes, SYBR Green DNA, 72 h; series mostly up to 28.7 µM
[1] = test system: CP191
Procedure, shortened: (§1)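 In a 72 h erythrocytic culture (37 C, humidified, 5% CO2) at 2.5% hematocrit and 0.3% starting parasitemia, compounds were tested; SYBR Green I in detergent lysis buffer stained parasite DNA overnight.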

[2] = test system: CP192
Procedure, shortened: as §1

[3] = test system: CP237
Procedure, shortened: as §1

[4] = test system: CP238
Procedure, shortened: as §1

[5] = test system: CP247
Procedure, shortened: as §1

[6] = test system: CP252
Procedure, shortened: as §1

[7] = test system: CP256
Procedure, shortened: as §1

[8] = test system: CP260
Procedure, shortened: as §1

[9] = test system: CP262
Procedure, shortened: as §1

[10] = test system: CP266
Procedure, shortened: as §1

[11] = test system: CP268
Procedure, shortened: as §1

[12] = test system: CP269
Procedure, shortened: as §1

[13] = test system: CP194
Procedure, shortened: as §1

[14] = test system: CP201
Procedure, shortened: as §1

[15] = test system: CP203
Procedure, shortened: as §1

[16] = test system: CP211
Procedure, shortened: as §1

[17] = test system: CP215
Procedure, shortened: as §1

[18] = test system: CP217
Procedure, shortened: as §1

[19] = test system: CP250
Procedure, shortened: as §1

[20] = test system: CP265
Procedure, shortened: as §1

Measured: Potency
Potency is the fitted concentration of half-maximal effect.

Nc1c2ccccc2nc2ccccc12
inactive: [9]
active: [1] 11.2 µM | [2] 12 µM | [3] 8.91 µM | [4] 10 µM | [5] 10 µM | [6] 10 µM | [7] 11.2 µM | [8] 7.94 µM | [10] 13.5 µM | [11] 13.5 µM | [12] 13.5 µM

O=S(=O)(O)c1ccc2nc(-c3ccccc3)[nH]c2c1
inactive: [1] | [2] | [13] | [14] | [15] | [16] | [17] | [18] | [3] | [4] | [5] | [19] | [6] | [7] | [8] | [9] | [20] | [10] | [11] | [12]

CN1CCCN(C(c2ccccc2)c2ccc(Cl)cc2)CC1 (centres undefined)
inactive: [9]
active: [1] 10 µM | [18] 14.1 µM | [3] 11.2 µM | [5] 11.2 µM | [19] 12.6 µM | [7] 10 µM | [8] 10 µM | [20] 5.01 µM

CCCCCCCCCCCCCCCC[n+]1ccccc1
active: [1] 4.47 µM | [2] 7.57 µM | [13] 6.75 µM | [14] 7.57 µM | [15] 9.53 µM | [16] 6.75 µM | [17] 13.5 µM | [18] 5.62 µM | [3] 7.94 µM | [4] 7.08 µM | [5] 5.62 µM | [19] 6.31 µM | [6] 6.31 µM | [7] 8.91 µM | [8] 3.98 µM | [9] 3.38 µM | [20] 8.91 µM | [10] 13.5 µM | [11] 9.53 µM | [12] 5.36 µM

CCCCCCCCCCCCCCCC[N+](C)(C)Cc1ccccc1
active: [1] 1 µM | [2] 9.53 µM | [13] 12 µM | [14] 12 µM | [16] 10.7 µM | [17] 9.53 µM | [18] 3.16 µM | [3] 3.55 µM | [4] 0.891 µM | [5] 2.24 µM | [19] 2.51 µM | [6] 3.16 µM | [7] 3.98 µM | [8] 2 µM | [9] 4.78 µM | [20] 3.98 µM | [10] 9.53 µM | [11] 12 µM | [12] 7.57 µM

O=[N+]([O-])c1ccc(O)c2ncccc12
active: [1] 12.6 µM | [5] 11.2 µM | [6] 8.91 µM | [9] 12 µM

— PubChem BioAssay (NCATS)
